PubChem BioAssay (Tox21)
Records with an inconclusive call do not appear. Where a call stands in place of a potency, no number is given. A number with no mark means an inactive call. Calls of active or inactive are those of the source. The call rests on the fitted dose curve; in most records, active means well fitted cell-killing curve with a large enough effect in the repeat runs; inconclusive means weak or mixed curves, or effect the other way; inactive means flat fitted curve, though single readings scatter.

Experiments:
[1] = cAMP Responsive Elements (CRE) small molecule antagonists, cell-based qHTS assay: qHTS cell viability counter screen (AID 2060913); further: nearly all actives have a fitted effect of over 40% in size
Outline: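 CRE-bla HEK293T cells (2,000/well, 18 h) given compound plus NKH477 0.25 uM final for 3 h at 37C; viability counter-screen by CellTiter-Glo luminescence in same wells after 30 min.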

[2] = cAMP Responsive Elements (CRE) small molecule agonists, cell-based qHTS assay: qHTS cell viability counter screen (AID 2060914);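 further: viability read after 3 h of compound exposure; nearly all actives have a fitted effect of over 50% in size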
Outline: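 Cells are seeded and incubated 18 h, treated with compounds in DMSO for 3 h, read for the bla reporter, then given CellTiter-Glo; luminescence is measured after 30 min at room temperature.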

| SMILES | Potency [1] | Potency [2] | viability change, negative = cytotoxic [1] | activity change, negative = cytotoxicity [2] |
| --- | --- | --- | --- | --- |
| CC(C)(C)C(O)/C=C/c1ccc2c(c1)OCO2 (stereo unspecified) | inactive | inactive | – | – |
| O=C(Nc1ccc(Cl)cc1)Nc1ccc(Cl)c(Cl)c1 | inactive | inactive | – | – |
| O=C(/N=N/C(=O)OCc1ccccc1)OCc1ccccc1 | inactive | inactive | – | – |
| C=CCOc1c(Br)cc(C(C)(C)c2cc(Br)c(OCC=C)c(Br)c2)cc1Br | inactive | inactive | – | – |
| Cc1c[nH]c(=S)[nH]c1=O | inactive | inactive | – | – |
| CN(C(=O)c1c(O)c2ccccc2n(C)c1=O)c1ccccc1 | inactive | inactive | – | – |
| Cc1cccc(C)c1NC(=O)c1ccccc1C(=O)O | inactive | inactive | – | – |
| OC1CCCCCCCCCCC1 | inactive | inactive | – | – |
| CC(=O)[O][Al][O]C(C)=O | inactive | inactive | – | – |
| Cc1oc(C)c(C(=O)Nc2ccccc2)c1C | inactive | inactive | – | – |
| CN(C)CCN1C(=O)c2ccccc2N(C)c2ccccc21 | inactive | inactive | – | – |
| CCCCCCCCCC/C=C/C#N | inactive | inactive | – | – |
| Cc1ncc([N+](=O)[O-])n1CC(C)O (stereo unspecified) | inactive | inactive | – | – |
| OCC(CO)n1cnc(-c2ccc(F)cc2)c1-c1ccnc(Oc2ccccc2)n1 | inactive | inactive | – | – |
| C=Cc1ccccc1C=C | inactive | inactive | – | – |
| ClC/C=C\CCl | inactive | inactive | – | – |
| Nc1ccc(-c2ccc(F)cc2)cc1 | inactive | inactive | – | – |
| C=C[Si]1(C)O[Si](C)(C=C)O[Si](C)(C=C)O[Si](C)(C=C)O1 (stereo unspecified) | inactive | inactive | – | – |
| COCC(C)OC(C)=O (stereo unspecified) | inactive | inactive | – | – |
| CCCc1nc(C)c2c(=O)[nH]c(-c3cc(S(=O)(=O)N4CCN(CC)CC4)ccc3OCC)nn12 | inactive | inactive | – | – |
| O=C(Cl)c1cc(C(=O)Cl)cc(C(=O)Cl)c1 | inactive | inactive | – | – |
| Cn1nnc2c(C(N)=O)ncn2c1=O | inactive | inactive | – | – |

| SMILES | Potency [1] | Potency [2] | viability change, negative = cytotoxic [1] | activity change, negative = cytotoxicity [2] |
| --- | --- | --- | --- | --- |
| CCCCNc1cc(C(=O)O)cc(S(N)(=O)=O)c1Oc1ccccc1 | inactive | inactive | – | – |
| CCCCCCOc1ccccc1C(N)=O | inactive | inactive | – | – |
| O=C(/C=C/c1ccccc1)NCCO | inactive | inactive | – | – |
| O=[N+]([O-])c1ccc(O)c2ncccc12 | inactive | inactive | – | – |
| Cc1ccc(/C=N/n2c(-c3ccccc3)csc2=S)cc1 | inactive | inactive | – | – |
| CC(C)C=O | inactive | inactive | – | – |
| CCCCCCCC(=O)OCCCCCC | inactive | inactive | – | – |
| CCCCCCCCCC(=O)OC | inactive | inactive | – | – |
| CCOc1ccc2nc3cc(N)ccc3c(N)c2c1 | inactive | inactive | – | – |
| Brc1cc(Br)cc(Br)c1 | inactive | inactive | – | – |
| CCC(C)c1cc(C(C)(C)C)c(O)c(C(C)(C)C)c1 (stereo unspecified) | inactive | inactive | – | – |
| C/C=C/C(=O)N(CC)c1ccccc1C | inactive | inactive | – | – |
| COc1cc(C(=O)NCCCCCC(=O)O)cc(OC)c1OC | inactive | inactive | – | – |
| C=CN1CCCC1=O | inactive | inactive | – | – |
| O=S(=O)(O)c1cc(S(=O)(=O)O)c2ccc3c(S(=O)(=O)O)cc(S(=O)(=O)O)c4ccc1c2c43 | – | – | 3.35% [at 18.9 µM] | -11.7% [at 18.9 µM] |
| Cn1sccc1=O | inactive | inactive | – | – |
| CC(C)Oc1ccccc1O | inactive | inactive | – | – |
| CCCCNC1CC(C)(C)NC(C)(C)C1 | inactive | inactive | – | – |
| CC(=O)Oc1c(C)c(C)c2c(c1C)CC[C@@](C)(CCC[C@H](C)CCC[C@H](C)CCCC(C)C)O2 | inactive | inactive | – | – |
| Oc1cccc2cc3cccc(O)c3c(O)c12 | inactive | inactive | – | – |
| CCCCC(CC)COC(=O)c1ccc(N(C)C)cc1 (stereo unspecified) | inactive | inactive | – | – |
